An excerpt weighted towards active compounds, which were near 0.84% of everything screened.
TR-FRET SRC-2 ct: TR-FRET artefact, counter-screen to PPARgamma/SRC-2 agonist assay | stronger effect = higher value | TR-FRET ratio at 8 µM | 200,000 compounds, 0.4% hits | AID 1049
PPARg SRC-3 ag: agonists of human PPARgamma SRC-3 coactivator recruitment; activation, % at 8 µM; P37231; AID 731; biochemical PPARgamma/SRC-3 coactivator recruitment assay; 200,000 compounds, 0.26% hits; in the data active = activation above about 23%;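 also: 0% = DMSO and 100% = reference agonist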
Target sequence (P37231 whole entry, looked up): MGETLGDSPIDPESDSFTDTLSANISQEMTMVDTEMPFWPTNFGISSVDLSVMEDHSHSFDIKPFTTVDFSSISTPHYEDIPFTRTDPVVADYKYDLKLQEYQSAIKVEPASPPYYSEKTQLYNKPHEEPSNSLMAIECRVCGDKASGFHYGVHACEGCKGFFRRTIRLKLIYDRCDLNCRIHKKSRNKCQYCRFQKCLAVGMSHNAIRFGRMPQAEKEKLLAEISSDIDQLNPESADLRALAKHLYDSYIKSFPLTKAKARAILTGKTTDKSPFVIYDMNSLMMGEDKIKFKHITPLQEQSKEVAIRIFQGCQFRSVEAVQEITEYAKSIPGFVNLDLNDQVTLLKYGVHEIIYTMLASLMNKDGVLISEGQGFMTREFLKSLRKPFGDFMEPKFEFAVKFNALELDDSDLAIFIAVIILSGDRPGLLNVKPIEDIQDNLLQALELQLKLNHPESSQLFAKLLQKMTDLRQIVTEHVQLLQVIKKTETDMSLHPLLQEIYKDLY
PPARg SRC1 recr: agonists of human PPARgamma SRC-1 coactivator recruitment; P37231; PPARgamma-SRC-1 coactivator recruitment biochemical assay; activation, % at 8 µM; 200,000 compounds, 0.41% hits; AID 631; in the data active = activation above about 19%;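 also: 0% = DMSO and 100% = reference agonist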
SRC3 TRFRET art: TR-FRET artefact, counter-screen to PPARgamma/SRC-3 agonist assay; PPARgamma/SRC-3 format; stronger effect = higher value; TR-FRET ratio at 8 µM; 99,000 compounds, 0.39% hits
SRC1 TRFRET art: flags TR-FRET format artefacts in PPARgamma SRC-1 recruitment agonist screen. TR-FRET ratio at 8 µM. TR-FRET detection artefact counter-screen, emission ratio; stronger effect = higher value. 99,000 compounds, 0.34% hits; in the data active = TR-FRET ratio above about 2300
PPARg SRC-2 ag: agonists of SRC-2 recruitment by human PPARgamma | P37231 | PPARgamma LBD-SRC-2 recruitment, biochemical | activation, % at 8 µM | 200,000 compounds, 0.34% hits | AID 1032; in the data active = activation above about 22%;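 also: 0% = vehicle and 100% = reference agonist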
The depositor's hits bear a star. Rule as the data show it, unless noted: active = TR-FRET ratio above about 2000; inactive = the rest.

`Cc1ccccc1-n1c(-c2ccco2)n[nH]c1=S` gave TR-FRET SRC-2 ct 1756, PPARg SRC-3 ag 7, PPARg SRC1 recr 8, SRC3 TRFRET art 1585, SRC1 TRFRET art 1909 and PPARg SRC-2 ag 27*.
CCOC(=O)C1(CCc2ccccc2)CCN(C(=O)[C@@H]2C[C@@H](C)NC(=S)N2)CC1 was read as TR-FRET SRC-2 ct 1415, PPARg SRC-3 ag -1, PPARg SRC1 recr -4, SRC3 TRFRET art 1489, SRC1 TRFRET art 1521 and PPARg SRC-2 ag -6.
COC(=O)c1cc(-c2ccc3c(c2)OCO3)nc2ccccc12 was read as TR-FRET SRC-2 ct 1616, PPARg SRC-3 ag -2, PPARg SRC1 recr -1, SRC3 TRFRET art 1427, SRC1 TRFRET art 1725 and PPARg SRC-2 ag -2.
O=C(CN1CCOCC1)Nc1ccccc1Sc1ccc(Cl)cc1 was read as TR-FRET SRC-2 ct 1646, PPARg SRC-3 ag 1, PPARg SRC1 recr 6, SRC3 TRFRET art 1567, SRC1 TRFRET art 1887 and PPARg SRC-2 ag 6.
For O=C(Nc1ccc2oc(-c3ccncc3)nc2c1)c1c(F)c(F)c(F)c(F)c1F the results were TR-FRET SRC-2 ct 1536, PPARg SRC-3 ag 9, PPARg SRC1 recr 48* and PPARg SRC-2 ag -2.
For CSc1ccc(/C=C/C(=O)c2ccc(NC(=O)Cc3ccccc3)cc2)cc1 the results were TR-FRET SRC-2 ct 2038*, PPARg SRC-3 ag 10, PPARg SRC1 recr 5 and PPARg SRC-2 ag 3.
Cn1c(SCC(=O)Nc2cccc(Br)c2)nnc1-c1cc2ccccc2o1 was read as TR-FRET SRC-2 ct 1713, PPARg SRC-3 ag 4, PPARg SRC1 recr 31* and PPARg SRC-2 ag -6.
O=C(CCc1ccccc1)NCCc1nc2ccccc2[nH]1 was read as TR-FRET SRC-2 ct 1487, PPARg SRC-3 ag 1, PPARg SRC1 recr -5, SRC3 TRFRET art 1454, SRC1 TRFRET art 1673 and PPARg SRC-2 ag 1.
For Cc1ccc2nc3sc(C(=O)NCc4ccco4)c(N)c3cc2c1 the results were TR-FRET SRC-2 ct 1592, PPARg SRC-3 ag 18, PPARg SRC1 recr 10 and PPARg SRC-2 ag 15.
Cn1c(=O)c2c(ncn2CCNC2=NCCCCC2)n(C)c1=O was read as TR-FRET SRC-2 ct 1522, PPARg SRC-3 ag -1, PPARg SRC1 recr -1, SRC3 TRFRET art 1640, SRC1 TRFRET art 1841 and PPARg SRC-2 ag 38*.
`Cc1nc(SCC(=O)Nc2ccccc2)c2oc3ccccc3c2n1` gave TR-FRET SRC-2 ct 1248, PPARg SRC-3 ag -3, PPARg SRC1 recr -1 and PPARg SRC-2 ag -2.
`CC(C(=O)Nc1ccc2c(c1)OCCO2)c1ccc([N+](=O)[O-])cc1` (stereo unspecified) gave TR-FRET SRC-2 ct 1717, PPARg SRC-3 ag 5, PPARg SRC1 recr -2, SRC3 TRFRET art 2361*, SRC1 TRFRET art 1602 and PPARg SRC-2 ag 0.
O=C(CSc1ncnc2c1nnn2Cc1ccccc1F)N1CCN(c2ccccc2)CC1 was read as TR-FRET SRC-2 ct 2938*, PPARg SRC-3 ag -4, PPARg SRC1 recr 3 and PPARg SRC-2 ag 67*.
For Cc1ccsc1/C=C1\SC(N)=NC1=O the results were TR-FRET SRC-2 ct 1449, PPARg SRC-3 ag 6, PPARg SRC1 recr 6 and PPARg SRC-2 ag 11.
Cc1cc(C(=O)N/N=C/c2cccc([N+](=O)[O-])c2O)n[nH]1 was read as TR-FRET SRC-2 ct 1799, PPARg SRC-3 ag 4, PPARg SRC1 recr 8, SRC3 TRFRET art 2114*, SRC1 TRFRET art 2259 and PPARg SRC-2 ag 18.
COC(=O)CCC(=O)c1oc2ccc(Br)cc2c1N was read as TR-FRET SRC-2 ct 1390, PPARg SRC-3 ag 5, PPARg SRC1 recr -1 and PPARg SRC-2 ag 24*.
`CCCCOc1ccc(NC2=NC3(CCCC3)N=C(N)N2)cc1` gave TR-FRET SRC-2 ct 2220*, PPARg SRC-3 ag 2, PPARg SRC1 recr 7 and PPARg SRC-2 ag 41*.
COc1ccc(/C=C2\N=C(SC)NC2=O)cc1 was read as TR-FRET SRC-2 ct 1784, PPARg SRC-3 ag 16, PPARg SRC1 recr 4 and PPARg SRC-2 ag 22*.
Screening COC(=O)C1=C(C)NC(=O)CC1c1cc2c(cc1Br)OCO2 (stereo unspecified) returned TR-FRET SRC-2 ct 1470, PPARg SRC-3 ag 6, PPARg SRC1 recr -1, SRC3 TRFRET art 2175*, SRC1 TRFRET art 1895 and PPARg SRC-2 ag -3.
Screening OC1(c2ccc(Cl)cc2)CN(c2ccccc2)C2=[N+]1CCS2 (stereo unspecified) returned TR-FRET SRC-2 ct 1612, PPARg SRC-3 ag 5, PPARg SRC1 recr 8, SRC3 TRFRET art 1793, SRC1 TRFRET art 1791 and PPARg SRC-2 ag 6.
For COC(=O)c1ccc(C(=O)OC)c(NC(=O)c2cc3ccccc3o2)c1 the results were TR-FRET SRC-2 ct 1501, PPARg SRC-3 ag -4, PPARg SRC1 recr 24* and PPARg SRC-2 ag 4.
For COc1cc(C2/C(=C(/O)c3ccccc3)C(=O)C(=O)N2c2ccccn2)ccc1O (stereo unspecified) the results were TR-FRET SRC-2 ct 1499, PPARg SRC-3 ag -1, PPARg SRC1 recr -3, SRC3 TRFRET art 1647, SRC1 TRFRET art 1556 and PPARg SRC-2 ag 5.
For Nc1ccc(Sc2cnn(-c3ccccc3)c(=O)c2Cl)cc1 the results were TR-FRET SRC-2 ct 1527, PPARg SRC-3 ag -2, PPARg SRC1 recr 8 and PPARg SRC-2 ag 6.
Screening CCn1cc(C(=S)N2CCC(C(N)=O)CC2)c2ccccc21 returned TR-FRET SRC-2 ct 1621, PPARg SRC-3 ag 5, PPARg SRC1 recr -5, SRC3 TRFRET art 1436, SRC1 TRFRET art 1785 and PPARg SRC-2 ag 10.
Screening N#C/C(=C\c1cccnc1)C(=O)NC1CCCCC1 returned TR-FRET SRC-2 ct 1414, PPARg SRC-3 ag 0, PPARg SRC1 recr 0, SRC3 TRFRET art 1816, SRC1 TRFRET art 1657 and PPARg SRC-2 ag 8.
`O=C(C1CCN(S(=O)(=O)c2ccccc2F)CC1)N1CCc2ccccc2C1` gave TR-FRET SRC-2 ct 1610, PPARg SRC-3 ag 2, PPARg SRC1 recr 4, SRC3 TRFRET art 1517, SRC1 TRFRET art 2089 and PPARg SRC-2 ag 5.
Screening Cc1ccc(C)c(N2CCN(C(=O)CCCn3c(=S)[nH]c4cc5c(cc4c3=O)OCO5)CC2)c1 returned TR-FRET SRC-2 ct 2000*, PPARg SRC-3 ag 11, PPARg SRC1 recr 9 and PPARg SRC-2 ag 10.
CCN(CC(=O)Nc1cc(C)c(Cl)cc1OC)CC(=O)NC1CCS(=O)(=O)C1 (stereo unspecified) was read as TR-FRET SRC-2 ct 1622, PPARg SRC-3 ag 4, PPARg SRC1 recr -5, SRC3 TRFRET art 1722, SRC1 TRFRET art 1791 and PPARg SRC-2 ag 8.
For COC(=O)c1cnn(-c2nc3c(C)cccc3s2)c1C the results were TR-FRET SRC-2 ct 1578, PPARg SRC-3 ag -10, PPARg SRC1 recr 61* and PPARg SRC-2 ag -1.
